In PubChem BioAssay (NCI):
Compounds without any hit were thinned out: in the full panel of roughly 83,000, 20% have a hit.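 Cells were grown in 96-well plates and exposed to the test compound at a single concentration for 48 hours; results are reported as percent growth, with values below 10 considered active.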 Unmarked numbers belong to inactive results. Activity calls are given as the source filed them.

Tests used:
Assay in all cases: NCI-60 one-dose screen, 48 h (100 = growth as untreated, 0 = no growth, -100 = all killed)
Conditions in all cases: 10 µM unless noted
SK-MEL-2 melanoma = test system: SK-MEL-2 melanoma
EKVX NSCLC = test system: EKVX NSCLC
SN12C renal = test system: SN12C renal
UO-31 renal = test system: UO-31 renal
TK-10 renal = test system: TK-10 renal
ACHN renal = test system: ACHN renal
CAKI-1 renal = test system: CAKI-1 renal
A498 renal = test system: A498 renal
CCRF-CEM leukemia = test system: CCRF-CEM leukemia
MOLT-4 leukemia = test system: MOLT-4 leukemia

| SMILES | growth (SK-MEL-2 melanoma) | growth (EKVX NSCLC) | growth (SN12C renal) | growth (UO-31 renal) | growth (TK-10 renal) | growth (ACHN renal) | growth (CAKI-1 renal) | growth (A498 renal) | growth (CCRF-CEM leukemia) | growth (MOLT-4 leukemia) |
| --- | --- | --- | --- | --- | --- | --- | --- | --- | --- | --- |
| Cc1ncn(-c2ccc(/C=N/Nc3ccnc4cc(Cl)ccc34)cc2)c1C | -17.3% (active) | 99.8% | -55.8% (active) | -66.9% (active) | -11.7% (active) | -91.1% (active) | -48.9% (active) | 86.5% | 3.17% (active) | 1.04% (active) |
| Cn1cc(C2=C(c3coc4cc(Br)ccc34)C(=O)NC2=O)c2ccccc21 | 96.5% | 67% | 95.7% | 52.5% | 101% | 88.2% | 50.5% | 79.8% | 62.5% | 52.9% |
| O=C(/C=C/c1cccc(F)c1)c1cccc(OCCCCOc2cccc(C(=O)/C=C/c3cccc(F)c3)c2)c1 | 101% | 99% | 95.2% | 96% | 100% | 100% | 99.1% | 110% | 102% | 95% |
| CS(=O)(=O)c1ccc(/C(=N/N=C(N)N)c2ccc(F)cc2)cc1 | 97.2% | 85.3% | 106% | 92.7% | 92% | 98% | 51.4% | 88.8% | 74.9% | 103% |
| O=c1oc2ccc(-c3ccc(F)cc3F)cc2c(=O)n1-c1ccc(Br)cc1F | 41% | 73.5% | 46.2% | 84.5% | 64.8% | 80.5% | 61.9% | 37.4% | 56.3% | 57.8% |
| NC(=S)n1c(=O)n(-c2cccc(C(F)(F)F)c2)c(=O)c2cc(-c3ccc(F)cc3F)ccc21 | -29.1% (active) | 5.19% (active) | -3.03% (active) | 6.1% (active) | 7.56% (active) | -0.456% (active) | -13.5% (active) | -18.8% (active) | 18% | 0.58% (active) |
| O=c1c2ccccc2cc2n1CCN=C2c1ccccc1 | 99.8% | 101% | 109% | 78.6% | 101% | 96.9% | 82.4% | 89.4% | 100% | 102% |
| N#Cc1nc(-c2ccc(Cl)cc2)oc1N1CCC(S(=O)(=O)N2CCOCC2)CC1 | 114% | 105% | 94.1% | 73.2% | 113% | 100% | 89.7% | 102% | 108% | 104% |
| CCCCN1C(=O)/C(=c2\sc3n(c2=O)C2C(NN=3)N(CC)C(=O)N2CC)c2cc(C)ccc21 (stereo not given) | 113% | 85.2% | 97.9% | 75% | 117% | 95.1% | 58.1% | 96% | 94.7% | 91.8% |
| CCCCCN1C(=O)/C(=c2\sc3n(c2=O)C2C(NN=3)N(CC)C(=O)N2CC)c2cccc(C)c21 (stereo not given) | 97.1% | 56.2% | 74.3% | 62.7% | 96.5% | 43.9% | 41.3% | 12% | 30.6% | 53.1% |
| Cc1ccc(S(=O)(=O)c2nc(-c3ccc(F)cc3)oc2S(C)(=O)=O)cc1 | 86.3% | 91.8% | 67.4% | 54.1% | 93.1% | -91.8% (active) | 41.8% | 102% | -14.8% (active) | 2.92% (active) |
| CC(=O)N1N=C(c2cc3ccccc3oc2=O)CC1c1cn(-c2ccccc2)nc1-c1ccc(C)cc1 (stereo not given) | 108% | 98.3% | 98.8% | 83.2% | 105% | 97.8% | 92% | 101% | 102% | 108% |
| Cc1cc(Br)ccc1-n1cc(C#N)c(N)c1C(=O)c1ccc(Br)cc1 | 108% | 97.8% | 110% | 80.1% | 87% | 97.2% | 91.6% | 114% | 96.6% | 108% |
